# Source: PubChem BioAssay (The Scripps Research Institute Molecular Screening Center)
# A selection: hits, their analogues and other compounds. The true share with any hit is near 2.5%.
# MBD2 DNA inh: inhibitors of MBD2 binding to methylated DNA, primary screen, biochemical, TR-FRET, DNA-binding domain, human; MBD2 binding to methylated oligonucleotide; inhibition, % at 4.4 µM; 370,000 compounds, 0.31% hits; AID 686964, 2013; in the data active = inhibition above about 13%
# UHRF1 binding: UHRF1 methylated DNA binding inhibitors, primary screen, counter-screen for MBD2 inhibitor project, biochemical, TR-FRET, human UHRF1, single concentration; E3 ubiquitin-protein ligase UHRF1 (Homo sapiens), Q96T88; UHRF1 binding to methylated oligo; inhibition, % at 4.4 µM; 370,000 compounds, 0.75% hits; AID 687016, 2013; in the data active = inhibition above about 21%;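 note: UHRF1 SRA domain binding a hemimethylated CpG hairpin DNA probe; 0% = median of test compound wells and 100% = reference inhibitor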
# LEDGF integ inh: blockers of LEDGF/p75-dependent integrase strand transfer – biochemical, TR-FRET, high throughput, primary screen; HIV-1 integrase (with human LEDGF/p75); TR-FRET IN-LEDGF/p75 DNA integration, Eu/Cy5; inhibition, % at 3.7 µM; 370,000 compounds, 0.64% hits;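 active = inhibition above the screen-wide mean plus 3 SD, cut at about 13% in these data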;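 note: signal is the Cy5 over europium emission ratio at 671 and 618 nm; 0% = plate median of compound wells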
# PRMT1 inh: PRMT1 methyltransferase inhibitors, primary screen, biochemical, fluorescence polarization. Protein arginine N-methyltransferase 1 (Homo sapiens), Q99873. AID 652257, 2013. inhibition, % at 2.79 µM. recombinant PRMT1, activity-based probe fluorescence polarization. 370,000 compounds, 1.3% hits;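 active = inhibition above about 21% made by adding two undisclosed values, limit read from the data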
# Target sequence (Q99873 whole entry, looked up): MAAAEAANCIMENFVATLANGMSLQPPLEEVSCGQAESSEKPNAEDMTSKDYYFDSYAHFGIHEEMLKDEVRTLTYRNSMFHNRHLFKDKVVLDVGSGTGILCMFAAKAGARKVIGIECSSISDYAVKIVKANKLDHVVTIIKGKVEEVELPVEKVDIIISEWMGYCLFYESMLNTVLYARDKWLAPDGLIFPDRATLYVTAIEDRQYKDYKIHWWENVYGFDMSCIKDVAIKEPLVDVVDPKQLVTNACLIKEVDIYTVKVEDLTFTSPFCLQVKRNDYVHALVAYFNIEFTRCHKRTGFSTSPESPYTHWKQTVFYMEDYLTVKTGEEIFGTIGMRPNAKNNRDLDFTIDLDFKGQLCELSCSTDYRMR
# IN multimer up: HIV-1 IN multimer formation enhancers, counter-screen for LEDGF/p75 integration inhibitor project, biochemical, TR-FRET | shares compounds with LEDGF integ inh | TR-FRET HIV-1 integrase multimerization | activation, % at 7.7 µM | 2,000 compounds, 17% hits | AID 1053131, 2014; in the data active = activation above about 8.9%
# TR-FRET interf: TR-FRET optical interference artefacts, confirmation, artefact control for LEDGF/p75-dependent integration inhibitor project, biochemical, HIV-1 IN multimerization; inhibition, % at 7.7 µM; shares compounds with LEDGF integ inh; 2,000 tested, under 10 active; TR-FRET optical interference counterscreen; AID 1053135, 2014;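 active = inhibition above the mean over all tested compounds plus 3 SD, which no compound reached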;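 note: 0% = integrase with antibodies and DMSO and 100% = antibodies without integrase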
# LEDGF integ conf: inhibitors of HIV-1 IN-LEDGF/p75 DNA integration, confirmation, biochemical, TR-FRET; shares compounds with LEDGF integ inh; TR-FRET LEDGF/p75-dependent HIV-1 integration; inhibition, % at 3.7 µM; 2,000 compounds, 36% hits; AID 1053136, 2014; in the data active = inhibition above about 14%
# * hit, by the source's call; · = not tested or not shown.
SMILES,MBD2 DNA inh,UHRF1 binding,LEDGF integ inh,PRMT1 inh,IN multimer up,TR-FRET interf,LEDGF integ conf
CCc1nnc(NC(=O)c2oc3cc(C)c(C)cc3c2C)s1,-1.6,4.2,16.0*,0.8,2.9,-14.7,-3.1
CCOC(=O)C1(C)C=C(Nc2ccc(OC)cc2)C(=O)N1c1ccc(OC)cc1 (configuration not stated),-5.8,-3.6,5.3,-3.8,·,·,·
CSc1nnc(-c2ccccc2)n1N,-2.9,-0.9,-1.7,-2.1,·,·,·
CCOC(=O)CCCCC(=O)c1[nH]c(=O)[nH]c1CSc1nnc2c3ccccc3n(C(C)C)c2n1,-6.5,1.9,27.6*,7.4,0.3,-1.6,11.4
Cc1ccc2nsnc2c1NC(=O)c1sc2ccccc2c1Cl,2.8,2.0,24.5*,2.4,3.6,-12.9,1.1
CCOC(=O)N1CCN(C(=O)COc2ccc(S(=O)(=O)NC3CCCCC3)cc2C)CC1,-7.5,-0.5,15.7*,-2.0,2.0,-7.1,-2.3
O=C(c1cccnc1)c1ncc(C(F)(F)F)cc1Cl,0.8,-2.4,0.4,-6.2,·,·,·
CC(C)(C)c1ccc(/C=N/Nc2nncn2N)cc1,1.1,7.3,39.2*,3.6,-1.5,5.4,-8.4
CN(Cc1ccccc1)C(=O)CN1C(=O)NC2(CCCc3sccc32)C1=O (configuration not stated),4.1,1.7,-2.5,-1.2,·,·,·
COC(=O)/C(=C/Nc1ccc(O)cc1)[N+](=O)[O-],-7.7,2.0,24.8*,47.5*,4.6,-16.4,-1.2
O=C(c1ccccc1)c1nn(-c2ccc(Cl)cc2)c(=O)cc1C(F)(F)F,-4.3,-2.6,22.6*,-1.1,0.2,-1.0,18.7*
Cc1cc(C)cc(OCC(=O)NNC(=O)C2CCCO2)c1 (configuration not stated),-3.3,-0.9,5.9,-4.2,·,·,·
CN(C)n1cnc2ccsc2c1=O,3.8,2.9,-2.1,0.1,·,·,·
Cc1cc(C)c(NC(=S)N(CCN(C)C)Cc2cccs2)c(C)c1,-5.6,1.0,0.8,-5.9,·,·,·
CCOC(=O)N1CCN(C(=O)COc2ccc(S(=O)(=O)NCC(C)C)cc2C)CC1,-5.2,-4.0,-2.3,-3.0,·,·,·
COc1ccc(C(CNCC(O)COc2c(C)ccc(C)c2C)N(C)C)cc1 (configuration not stated),-6.2,-3.2,13.6*,-0.2,-0.4,2.2,3.4
Cc1ccc(NC2CC(=O)N(Cc3ccccc3)C2=O)cc1 (configuration not stated),-4.6,-1.3,0.9,-3.3,·,·,·
O=C(CSc1ncccn1)Nc1ncc(C(F)(F)F)cc1Cl,-0.9,-1.3,81.6*,0.5,0.3,-1.2,3.6
Cc1nc(C)c(-c2ccc(SCc3ccccc3C)nn2)s1,-0.9,0.6,-1.1,2.9,·,·,·
COc1cc(CCC(O)CC(=O)CCc2ccccc2)ccc1O (configuration not stated),1.1,-2.7,23.3*,-0.6,0.6,-3.0,-3.1
CC(C)N1CCc2c(sc(N)c2C#N)C1,-4.2,-1.7,3.4,2.5,·,·,·
CCCOc1cccc(C(=O)NCCNC(=O)c2ccccn2)c1,2.3,0.3,2.2,-5.4,·,·,·
Oc1cc2c(cc1O)C1c3ccc(O)c(O)c3OCC1(O)C2 (configuration not stated),9.1,11.9,89.1*,55.5*,40.7*,-205.2,78.6*
CC1CCN(c2ccc(/C=N\Nc3nncn3N)cc2[N+](=O)[O-])CC1,-6.3,3.8,46.8*,0.7,2.2,-7.5,-15.3
Cc1ccc(S(=O)(=O)Nc2ccc(Br)cc2/C=N/n2cnnc2)cc1,8.6,19.4,17.2*,-0.1,-0.1,0.4,27.6*
SMILES,MBD2 DNA inh,UHRF1 binding,LEDGF integ inh,PRMT1 inh,IN multimer up,TR-FRET interf,LEDGF integ conf
O=C(CCN1C(=O)/C(=C\c2cccs2)SC1=S)Nc1ccc(C(=O)O)cc1,1.1,-3.6,-1.3,0.3,·,·,·
CC(C)NC(=O)C1(C)CCN1C(=O)c1ccc(F)c(Cl)c1 (configuration not stated),1.8,0.6,-0.9,-1.6,·,·,·
COc1ccc(C(=O)CSc2nnc(CNC(=O)c3ccccc3)o2)cc1,-2.0,0.9,-1.7,-5.8,·,·,·
CC(C)c1c(C#N)c(N)nc(SCC(=O)c2cc3ccccc3oc2=O)c1C#N,1.7,-1.8,-2.8,-0.1,·,·,·
Cc1cccc(N2CC(C(=O)Nc3ccc(S(=O)(=O)N4CCOCC4)cc3)CC2=O)c1C (configuration not stated),-1.6,-3.2,-2.7,1.2,·,·,·
CCn1cc(C(=O)N[C@@H](CCSC)C(=O)NCCCn2ccnc2)c(=O)c2cc3c(cc21)OCO3,-6.3,0.3,2.4,-2.0,·,·,·
COC(=O)c1sc2nc(N)c(C#N)cc2c1N,-1.7,8.8,33.8*,0.6,1.8,-8.9,1.9
CCOC(=O)N1CCN(C(=O)c2ccc3nc4ccc(Cl)cc4c(=O)n3c2)CC1,-4.3,1.2,17.6*,0.6,0.6,-3.2,0.4
COc1ccc(N(C(C)C(=O)N/N=C/c2cccnc2)S(C)(=O)=O)cc1 (configuration not stated),0.7,1.2,35.3*,-2.7,0.2,-1.2,2.1
O=C(Cn1cncn1)NCc1ccc(Cl)cc1,-0.4,-3.4,18.9*,-0.8,0.1,-0.7,-1.1
CCCSc1nnc(NC(=O)c2ccco2)s1,-0.6,3.0,-2.5,3.6,·,·,·
O=C1Nc2ccc(S(=O)(=O)N3CCCC3C(=O)O)c3cccc1c23 (configuration not stated),-5.4,0.6,13.7*,0.6,-2.0,10.3,-5.6
Nc1ccn([C@@H]2O[C@H](C(=O)NCC(F)(F)F)[C@@H](O)[C@H]2O)c(=O)n1,-3.0,-0.1,-4.1,-2.7,·,·,·
S=C(Nc1ccc2nsnc2c1)N1CCCC1,0.9,5.6,31.6*,14.3,1.7,-6.0,-2.3
Cc1cc(F)ccc1-c1cc(C(=O)NC(C)C)[nH]n1,-5.4,-0.5,2.3,1.9,·,·,·
Cc1nn(Cc2ccc(Cl)cc2Cl)c(C)c1NC(=O)c1ccc(COc2cc(Cl)ccc2Cl)o1,-1.8,0.6,23.8*,8.8,0.0,-0.2,-7.0
CC1(C(=O)NS(=O)(=O)C2CC2)CCCN(C(=O)c2ccccc2OC(F)(F)F)C1 (configuration not stated),0.1,0.0,0.7,-1.1,·,·,·
